# TEAD-YAP block: TEAD-YAP interaction inhibition. HEK-TIYL cells, TEAD-Gal4/YAP UAS-luciferase luminescence. inhibition, % at 9.12 µM. hit rate 1.4% among 640,000; in the data active = inhibition above about 32%;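 note: 0% = median of test compound wells and 100% = reference inhibitor wells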
# FBW7 act: human FBW7 E3 ligase activation, primary screen; normalized activity (activation), % at 26.1 µM; hit rate 0.13% among 650,000; AID 1259310; Q969H0; AlphaScreen FBW7–phospho-cyclin E peptide binding, activator screen; in the data active = normalized activity above about 1.9%;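 note: purified mutant Fbw7 with reduced substrate affinity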
# MITF inh: inhibitors of human MITF; AID 1259374; inhibition, % at 2.6 µM; O75030; AlphaScreen MITF homodimerization, bead proximity signal; hit rate 0.91% among 650,000; in the data active = inhibition above about 50%;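 note: 0% = vehicle wells with protein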
# Target sequence (O75030 whole entry, looked up): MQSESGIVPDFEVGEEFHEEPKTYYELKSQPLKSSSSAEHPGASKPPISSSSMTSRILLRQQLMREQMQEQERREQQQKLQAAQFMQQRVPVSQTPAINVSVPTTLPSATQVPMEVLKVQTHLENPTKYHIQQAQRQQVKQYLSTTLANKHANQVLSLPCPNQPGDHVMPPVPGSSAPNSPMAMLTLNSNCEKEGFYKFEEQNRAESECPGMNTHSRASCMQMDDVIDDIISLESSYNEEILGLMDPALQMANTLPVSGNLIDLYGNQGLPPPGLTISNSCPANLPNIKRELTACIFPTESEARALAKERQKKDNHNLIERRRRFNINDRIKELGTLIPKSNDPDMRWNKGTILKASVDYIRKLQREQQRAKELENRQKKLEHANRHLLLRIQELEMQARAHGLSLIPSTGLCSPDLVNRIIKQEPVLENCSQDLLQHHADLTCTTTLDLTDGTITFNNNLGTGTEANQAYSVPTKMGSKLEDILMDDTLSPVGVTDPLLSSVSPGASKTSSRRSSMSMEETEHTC
# GPR151 ag: activates the human receptor GPR151; Q8TDV0; PathHunter beta-arrestin GPR151 cells, luminescence; activation, % at 11.2 µM; hit rate 1% among 650,000; in the data active = activation above about 4.9%;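 note: 0% = median of compound wells and 100% = cells with positive control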
# Numbers without * were called inactive. Compounds with a hit are over-represented: about 3.5% of the library has one in this group of screens.
SMILES,TEAD-YAP block,FBW7 act,MITF inh,GPR151 ag
Fc1ccc(-c2cn3cc(Cl)ccc3n2)cc1,36.5*,0.1,13.7,-8.2
CC(C)(C)C(=O)NC(NCc1ccco1)C(Cl)(Cl)Cl (stereo not drawn),2.9,-0.2,-8.4,-1.0
c1ccc2cc(CN3CCN(Cc4c[nH]c5ccccc45)CC3)ccc2c1,10.7,0.0,14.8,-0.7
CCCC(=O)N(c1nnc(-c2ccc(C)cc2)s1)C(C)C,2.5,0.0,8.3,0.2
Nc1ccc(-c2nc3ccc(N)cc3s2)cc1,18.4,0.2,1.4,-9.0
CC(=O)c1cccc(NC(=O)c2cnn3ccccc23)c1,5.4,-0.1,6.4,-2.8
Cc1nc(C)c(/C(O)=C/c2nc3ccccc3oc2=O)s1,-3.6,0.6,58.3*,-2.6
CCOC(=O)c1c(C)[nH]c2ccc(Oc3nc(OC)cc(OC)n3)cc12,41.1*,0.2,-2.6,1.6
O=C(N/N=C1/C(=O)c2cccc3cccc1c23)c1ccccc1F,-15.6,0.0,7.2,1.1
NC(=O)c1ccc(Nc2nccc(-c3cccc(Nc4ccccc4)c3)n2)cc1,45.9*,0.7,5.0,-1.6
N=C1/C(=C/c2ccc([N+](=O)[O-])o2)C(=O)N=C2SC(c3ccco3)=NN12,7.2,-0.3,90.5*,0.1
COc1ccc(C2CC(=O)C3=C(C2)NC(C)=C(C(=O)OCc2ccccc2)C3c2ccc(OC)c(Br)c2)cc1 (stereo not drawn),47.8*,0.6,-11.8,-0.6
OCCNc1nc(Nc2ccc3ncccc3c2)nc2c1ncn2-c1ccccc1,45.1*,0.1,18.8,-1.3
CC1=C(C(=O)OCCOc2ccccc2)C(c2ccccc2[N+](=O)[O-])C2=C(CCCC2=O)N1 (stereo not drawn),34.5*,-0.3,1.5,-0.5
Cc1noc(C)c1CCC(=O)N1CCC(C(=O)Nc2cccc(-c3ccco3)c2)CC1,33.7*,0.0,-0.3,-0.2
COCCNc1ccc2ncc(-c3ccc(OC)cc3OC)n2n1,-5.3,0.0,3.3,0.2
COCCn1c(/C=C/c2ccccc2)nc2ccccc21,-49.8,1.0,2.8,-2.9
O=c1oc2cc(Cl)c(O)c(Cl)c2s1,14.1,0.0,55.0*,-1.4
Cc1ccc(-n2c(O)c(C=NC3CCC(O)CC3)c3ccccc3c2=O)c(C)c1 (stereo not drawn),-2.0,-0.1,-6.2,0.5
COC(=O)C1=C(C)NC2=C(C(=O)CC(c3ccccc3)C2)C1c1cc(OC)ccc1OC (stereo not drawn),33.0*,0.1,3.4,1.9
COc1ccccc1CNC(=O)c1ccc2cncc(-c3ccccc3)c2n1,64.7*,0.2,11.3,-0.1
O=[N+]([O-])c1cccnc1N/N=C/c1ccccc1O,46.7*,-0.3,13.8,-2.4
c1ccc(-c2nc(NC3CCCCC3)cc(-c3ccncc3)n2)nc1,35.7*,-0.7,0.9,-1.3
COc1ccc(-c2nc(C(N)=O)c3[nH]c(=O)n(-c4cccc(C)c4)c3n2)cc1O,63.8*,0.2,11.0,-0.9
CC(C)C(=O)NC(c1ccc([N+](=O)[O-])cc1)c1ccc2cccnc2c1O (stereo not drawn),80.8*,-0.9,34.6,-1.7
SMILES,TEAD-YAP block,FBW7 act,MITF inh,GPR151 ag
O=C(CSc1cccc2cccnc12)N1CCCCC1,-19.5,-0.4,-7.6,-0.4
O=C(c1cccs1)N1CCCC(c2nc(-c3ccncc3)ncc2-c2ccccc2)C1 (stereo not drawn),51.3*,-0.1,-6.1,1.0
NC(=O)c1ccc(NC(=O)c2ccccc2NS(=O)(=O)c2ccc(F)cc2)cc1,-1.6,0.3,18.6,-0.4
OCc1cccc(-c2cnn3c(N4CCC[C@H]4CO)ccnc23)c1,66.3*,-0.3,-15.1,1.5
Cc1ccc(C(=O)c2cccc(N)c2)cc1C,56.6*,1.1,8.3,-0.6
COc1ccccc1C(=O)N/N=C/c1c(O)ccc2ccccc12,37.0*,0.1,12.3,0.9
Cc1ccc(S(=O)(=O)NC(=O)/N=c2\sccn2C)cc1,0.7,-0.1,-1.7,0.6
COC(=O)c1ccc2c(c1)sc1nc(-c3ccccc3)cn12,65.3*,-0.4,-1.0,-5.8
c1ccc(CN2CCC(Nc3cc(-c4csc5ccccc45)ncn3)CC2)cc1,9.2,-0.2,2.1,0.8
Nc1ccc2nc(Cc3ccc4nc(N)sc4c3)[nH]c2c1,-2.1,-0.1,13.7,0.5
O=C1C(=O)N(c2ccccn2)C(c2cccnc2)/C1=C(\O)c1ccc([N+](=O)[O-])cc1 (stereo not drawn),-0.9,0.0,-6.4,-1.9
CC(C)(C)c1cc(/C=C(\C#N)C(N)=S)cc(C(C)(C)C)c1O,47.4*,-0.1,-2.4,2.6
COC(=O)Oc1c(Br)cc2sc(=O)oc2c1Br,-1.6,0.0,4.6,-0.1
O=C(NCCc1ccccc1)c1ccccc1Cl,33.3*,-0.1,3.2,-4.4
Cc1c(NC(=O)c2cccc([N+](=O)[O-])c2)c(=O)n(-c2ccccc2)n1C,3.2,0.1,7.6,-0.6
CC(=O)C(C(C)=O)C1=C(Cl)C(=O)C(=O)c2ccccc21,84.1*,-0.9,0.2,0.5
CC(=O)c1c(C)[nH]c(C(=O)OCC(=O)Nc2ccc(C)cc2[N+](=O)[O-])c1C,5.2,-0.1,-7.5,0.7
CCCNc1nc(Nc2ccc3ncccc3c2)nc2c1ncn2-c1ccccc1,34.4*,0.0,5.0,1.8
COc1ccc(NC(=O)CNCCN2CCCCC2)cc1,-4.8,0.0,22.0,-1.1
CCOC(=O)c1cccc(NC2C=CS(=O)(=O)C2)c1 (stereo not drawn),62.9*,-0.5,-6.4,1.9
COCCNC(=O)C(=O)NCCC1CCCCN1S(=O)(=O)c1ccc(C)cc1 (stereo not drawn),0.8,1.5,19.0,-0.9
O=C(Nc1ccccc1)C1(c2ccc(F)cc2)CC1,8.4,0.1,5.5,-0.8
CCOc1cc(CN2CCN(c3ccc(OC)cc3)CC2)ccc1OC,-5.0,0.0,44.9,0.8
CCOC(=O)CN1c2ccccc2NC1C(C#N)c1ccc(OC)cc1 (stereo not drawn),36.5*,0.4,0.1,-2.3
CCCCNC(=O)c1cc(S(=O)(=O)N2CCOCC2)ccc1Sc1ccc(Br)cc1,-0.4,0.1,2.1,-0.3
CN(C)c1ccc(C2C(=O)N(C3CCCCC3)CC(=O)N2Cc2cccs2)cc1 (stereo not drawn),30.2,-0.2,-0.3,1.4
Fc1ccc(-c2cnc(N3CCC4(CC3)OCCO4)nc2)cc1,43.4*,0.1,9.3,-11.2
CCc1cccc(C)c1NC(=O)CCC(=O)O,-3.2,0.0,-1.8,-1.3
O=C(N/N=C/c1ccc2ncccc2c1)c1ccco1,41.1*,0.0,10.8,-8.8
